Compounds with a hit are over-represented: about 2.4% of the library has one in this group of screens.
D2 ag-1 – agonists of human D2 dopamine receptor (beta-arrestin). 360,000 tested, 0.084% active. AID 624465. activation, % (concentration not given with the values). DiscoveRx PathHunter D2 beta-arrestin, luminescence, 90 min; 100% = 57 uM dopamine signal. P14416; in the data active means activation above about 40%; inconclusive means between about 15% and that limit
Target sequence (P14416 whole entry, looked up): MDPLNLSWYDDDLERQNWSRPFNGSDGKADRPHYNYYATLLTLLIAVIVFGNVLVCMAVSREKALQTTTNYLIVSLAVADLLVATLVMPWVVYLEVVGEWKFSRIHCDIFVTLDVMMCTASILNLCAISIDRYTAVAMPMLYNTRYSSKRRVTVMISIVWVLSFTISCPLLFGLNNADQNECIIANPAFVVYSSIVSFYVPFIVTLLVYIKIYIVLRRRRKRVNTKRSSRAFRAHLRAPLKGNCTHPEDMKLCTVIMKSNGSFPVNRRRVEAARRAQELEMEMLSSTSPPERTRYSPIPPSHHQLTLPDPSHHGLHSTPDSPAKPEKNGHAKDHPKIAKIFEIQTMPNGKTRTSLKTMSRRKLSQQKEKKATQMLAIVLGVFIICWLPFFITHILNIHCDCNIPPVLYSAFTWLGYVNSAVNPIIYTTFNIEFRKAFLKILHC
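Agonist mode: compounds alone added to overnight-plated D2 PathHunter cells for 90 min at 37 C, with 57 uM final dopamine (EC100) defining full response. Beta-arrestin recruitment detected by chemiluminescent reagent, read after 1 h at ambient temperature.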
D2 ag-2 – D2 dopamine receptor (human) agonism; P14416; HEK293 T-REx D2 cells, calcium flux agonist mode; activation, % at 2 µM; 340,000 tested, 0.53% active;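 active means activation over 3 SD above normal in the single-dose calcium agonist read, cut at about 30% in these data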
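Agonism is scored from calcium flux in a force-coupled, inducible HEK293 cell line expressing D2, read kinetically for 180 s after compound addition against dopamine controls.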
D2 antagonist – antagonists of human D2 dopamine receptor | HEK293 TREx D2 cells, calcium flux, dopamine EC80 | inhibition, % at 10 µM | 340,000 tested, 2% active; in the data active means inhibition above about 30%; inactive means below that, where a call was filed
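In this primary screen, negative modulation is detected by tracking calcium flux after an EC80 dopamine challenge in inducible HEK293 T-REx D2 cells preexposed to test compound for 180 s.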
D2 PAM-1 – D2 dopamine receptor (human) potentiation. potentiation, % at 10 µM. P14416. 340,000 tested, 0.34% active. HEK293 T-REx D2, calcium flux, EC20 dopamine potentiation;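 active means potentiation over 3 SD above the plate norm, cut at about 30% in these data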
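Using a no-wash calcium dye in inducible, force-coupled HEK293 Trex cells expressing D2, we tracked fluorescence each second for 180 s after compound, then for 180 s after EC20 dopamine to detect augmented signalling.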
D2 PAM-2 – potentiates the human D2 dopamine receptor allosterically; DiscoveRx D2 beta-arrestin cells, luminescence, 90 min; 100% = 57 uM dopamine signal; potentiation, % (concentration not given with the values); 360,000 tested, 0.23% active; in the data active means potentiation above about 50%; inconclusive means mostly about 30% to 49%
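PathHunter D2 cells, attached overnight at 37 deg C, received compound in DMSO plus dopamine at EC20 (50 nM final) for 90 min at 37 deg C. Beta-arrestin recruitment was read as luminescence after 1 h with detection reagent at ambient temperature.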
Hits are given with their value; i = inactive; ? = inconclusive; nt = no result given.

SMILES	D2 ag-1	D2 ag-2	D2 antagonist	D2 PAM-1	D2 PAM-2
COC(C[C@@H](O)CC(=O)[C@@H](C)OCc1ccccc1)OC	i	i	i	i	i
CCCCn1c(N)c(N(CC(C)C)C(=O)c2cc(S(=O)(=O)N3CCOCC3)ccc2Cl)c(=O)[nH]c1=O	i	i	i	i	i
CC(C)NCC(O)COc1ccc(CCOCC2CC2)cc1 (configuration not stated)	i	i	i	i	i
CN(C)S(=O)(=O)c1ccc(NC(=O)CN2CCCc3ccccc32)cc1	i	i	i	i	i
Cc1ccc(S(=O)(=O)Nc2ccc3c(c2)nc(CN2CCCC2)n3C)cc1	i	i	72	i	i
COc1ccc(C(C)(C)C)cc1NC(=O)COC(=O)CSCc1c(C)noc1C	i	i	36.2	i	i
Cc1cc(C(=O)NCCCn2ccnc2)sc1-c1ccccc1	i	i	47	i	i
CCN(CC)S(=O)(=O)c1ccc(O)c(NC(=O)CN2CCc3ccccc3C2)c1	i	i	i	i	i
COc1ccc(N(CC(=O)Nc2ccc(C)c(C)c2)S(=O)(=O)c2ccc(C)cc2)cc1OC	nt	i	nt	i	nt
CCN(CC)CCn1c(NCc2ccc(OC)cc2)nc2ccccc21	i	i	75	i	i
CC1(C)Nc2ccc(O)cc2-c2c1ssc2=S	i	i	35.8	i	i
CCNC(=S)NC1CC2CCCC(C1)N2CCc1ccccc1 (configuration not stated)	i	i	i	i	i
CC(=O)c1cccc(NC(=O)CCNC(=O)c2cccc(C)c2)c1	i	i	i	nt	i
CCCN1C(=O)c2ccccc2CC1(C)C(=O)NC1CCCCC1 (configuration not stated)	nt	i	nt	i	nt
CN(C)S(=O)(=O)c1cccc(C(=O)NCCOC(=O)c2cc(F)c(F)cc2Cl)c1	i	i	34	i	i
CCC(=O)N1CCc2cc(S(=O)(=O)CCC(=O)Nc3ccc(C(C)=O)cc3)ccc21	i	i	i	i	i
CC(C(c1ccc2c(c1)OCO2)c1c(N)n(C)c(=O)n(C)c1=O)[N+](=O)[O-] (configuration not stated)	i	nt	nt	nt	i
COc1ccc(C/C(N)=N/n2cnnc2)cc1Cl	i	i	i	i	i
Cc1ccc(-c2nc3ncccc3o2)cc1NC(=O)Cc1ccc(Cl)cc1	i	i	i	31	i
Cc1cccc(NC(=O)CCS(=O)(=O)c2ccc3c(c2)NC(=O)CS3)n1	i	i	39	i	i
CCNC(=O)COC(=O)C1CCN(S(=O)(=O)c2ccc3c(c2)OCCO3)CC1	i	i	i	i	i
Cc1cccc(C)c1NC(=S)N/N=C/c1ccc(C(=O)O)cc1	i	i	36	i	i
COc1ccc(N2CC(C(=O)NC3CCCCC3)CC2=O)cc1 (configuration not stated)	i	i	i	i	i
N#Cc1ccccc1Cn1c(SCC(=O)NCc2ccccc2)nc2ccccc21	nt	i	nt	nt	nt
O=C(Nc1ccnn1C1CCN(Cc2cccnc2)CC1)c1ccccc1Cl	i	i	i	i	i
SMILES	D2 ag-1	D2 ag-2	D2 antagonist	D2 PAM-1	D2 PAM-2
CCN(CC)CCNC(=O)C(=O)NCC(c1cccnc1)N1CCN(c2ccc(F)cc2)CC1 (configuration not stated)	nt	i	nt	i	nt
Cc1cccc(N2CCN(CC3CCCCC3)CC2)c1C	i	i	73	i	i
CCC(C)(C)C(=O)Nc1nnc(CCc2ccccc2)s1	i	i	44	i	i
CCCC(c1nnnn1Cc1ccc(F)cc1)N1CCN(C2CCCCC2)CC1 (configuration not stated)	i	i	i	i	i
CCN(CC)S(=O)(=O)c1ccc(NC(=O)c2ccc(CN3CCOCC3)cc2)cc1	i	i	i	30	i
COc1ccc(C(C)=O)cc1CC(=O)NCCCn1ccnc1	i	i	i	34	i
N#C/C(=C1\C(=O)Nc2c(Cl)cc(Cl)cc21)c1nnc2n1CCCCC2	i	nt	nt	nt	66.5
Cc1ccnc(SCC(=O)NC2CCCCCC2)n1	i	i	i	i	i
O=C(Nc1ccc(Br)cc1F)C1CCN(c2nc3ccccc3[nH]2)CC1	nt	i	nt	i	nt
Cn1c(CN2CCCC2)nc2cc(NC(=O)COc3ccccc3)ccc21	i	i	47	i	i
Cc1ccc(NC(=O)CN2C(=O)NC3(CCCCC3)C2=O)cc1S(=O)(=O)N1CCOCC1	i	nt	nt	nt	i
C=CCn1c(SCC(=O)Nc2ncc(Cc3ccc(Br)cc3)s2)nnc1-c1ccncc1	i	i	i	32	i
CCCN1C(=O)/C(=C/c2ccc(C)s2)NC1=S	i	i	31.4	i	i
CCCS(=O)(=O)c1nc(S(=O)(=O)c2ccc(C)cc2)c(N2CCN(CC)CC2)s1	i	i	67	i	i
O=C(Cc1ccccc1)NCC1COc2ccccc2O1 (configuration not stated)	i	nt	nt	nt	i
O=C(CCCCCN1C(=O)c2ccccc2C1=O)Nc1ccc(F)cc1	i	i	34.5	i	i
CCSc1nnc(NC(=O)c2c(-c3ccccc3Cl)noc2C)s1	i	i	109	i	i
CN1C(=O)c2oc3ccccc3c(=O)c2C1c1ccccn1 (configuration not stated)	i	i	i	32.5	i
Cc1cc(Cl)ccc1OCC(=O)NCCCn1ccnc1	i	i	i	i	i
Cc1ccc(NC(=O)Cn2c(=O)n(CCC(=O)NCc3ccccc3Cl)c(=O)c3ccccc32)c(C)c1	nt	nt	nt	i	nt
O=C(NCCC1=CCCCC1)C1CCN(C(=O)N2CCOc3ccc(Cl)cc32)CC1	nt	i	nt	i	nt
CCn1cc2nc(SCC(=O)Nc3ccc(F)cc3F)n(Cc3ccccc3)c(=O)c2n1	i	i	32	i	i
CCOc1ccc(NC(=O)N(O)C2(C#N)CCCCC2)cc1	i	nt	nt	nt	i
CN1CCN(CCC(=O)N/N=C/c2ccccc2F)CC1	i	i	i	i	i
CS(=O)(=O)Nn1cnc2ccccc2c1=O	i	i	i	35	i
COc1ccc(C(C(=O)NC2CCCCC2)N(Cc2ccco2)C(=O)c2snc(C(N)=O)c2N)cc1 (configuration not stated)	i	i	i	i	i
Cc1ccc(NC(=O)COC(=O)c2ccc(CN3CCCC3=O)cc2)c(Cl)c1	i	i	34.8	i	i
O=C(CCOc1ccccc1)Nc1ccnn1C1CCN(Cc2ccc(F)cc2)CC1	i	i	i	i	i
Cc1ccn2c(=O)nc(SCC(=O)Nc3cc(C)on3)nc2c1	i	i	42	i	i
COc1ccc(S(=O)(=O)N(CC(=O)NCCSc2ccccc2)c2ccc(C)cc2)cc1	nt	i	nt	i	nt

Source: PubChem (National Center for Advancing Translational Sciences (NCATS))
